Experimental data: PubChem BioAssay (NCATS)
Results filed as inconclusive are left out. For part of these data: Entries with a potency or affinity are not part of this list. Calls of active or inactive are those of the source. Unless noted, how the calls were made is not given here.

What was measured:
[1] = qHTS profiling of the MIPE4 collection as inhibitors of Plasmodium falciparum (3D7) proliferation (AID 743344);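 further: scaled between DMSO vehicle wells and 0.29 µM artemisinin as full inhibition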; settings: P. falciparum 3D7 in erythrocytes, SYBR Green DNA fluorescence, 72 h; at 28.5 µM
Summary of the method: (§1)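 Parasite DNA was quantified by SYBR Green I fluorescence (ex 485, em 535 nm) after overnight lysis in saponin/Triton buffer at room temperature. Cultures at 0.3% parasitemia and 2.5% hematocrit were first exposed to compound for 72 h at 37 C; signals were normalised to artemisinin (0.29 uM) and vehicle wells.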

[2] = qHTS profiling of the MIPE4 collection as inhibitors of Plasmodium falciparum (DD2) proliferation (AID 743345); settings: P. falciparum Dd2 in erythrocytes, SYBR Green DNA, 72 h; at 28.5 µM
Summary of the method: as §1

[3] = qHTS profiling of the MIPE4 collection as inhibitors of Plasmodium falciparum (DD2) proliferation (Rep 2) (AID 743346); settings: P. falciparum Dd2 in erythrocytes, SYBR Green DNA, 72 h; at 28.5 µM
Summary of the method: as §1

[4] = qHTS profiling of the MIPE4 collection as inhibitors of Plasmodium falciparum (HB3) proliferation (AID 743347);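 further: plate controls were DMSO vehicle wells for no effect and artemisinin wells for full effect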; settings: P. falciparum HB3 in erythrocytes, SYBR Green DNA, 72 h; at 28.5 µM
Summary of the method: as §1

[5] = Ebola virus entry assay, green fluorescence channel
[6] = Ebola virus entry assay, blue channel fluorescence
[7] = Ebola virus entry assay, ratio channel
[8] = Ebola virus entry assay, green channel fluorescence
[9] = Ebola virus entry assay, reporter ratio channel; Channel type: primary
[10] = Ebola virus entry assay, blue channel (ratio component)
[11] = qHTS assay for measurement of the activity of small molecule inhibitors on Zika virus induced Caspase-3 activity in human iPSC derived neural progenitor cells (hNPCs) (AID 1224857; active means well fitted inhibition curve with a large enough effect; further: % of control where 0% means no effect; nearly all actives have a fitted effect of over 65% in size)
Summary of the method: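 After overnight (16–20 h) culture at 350 cells/well, hNPCs get compound, then ZIKV 2 FFU/cell one hour later. Six hours on, Caspase-Glo 3/7 is added and luminescence measured.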

[12] = qHTS assay for measurement of the activity of small molecule inhibitors on Zika virus induced Caspase-3 activity in human astrocytoma cells (AID 1224859; active means well fitted inhibition curve with a large enough effect;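 further: plate controls were ZIKV-infected untreated cells for no effect and uninfected cells for full effect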)
Summary of the method: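 Inhibition of Zika-induced caspase-3/7 activity: SNB-19 cells, 1 h compound pretreatment, ZIKV 2 FFU/cell for 6 h at 37 C, Caspase-Glo luminescence read-out.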
Wherever efficacy is given: 0% is about no effect.

Structure (SMILES): CCCS(=O)c1ccc2nc(NC(=O)OC)[nH]c2c1 (stereo unspecified)
- parasite growth, % of DMSO control [1]: 81.1%
- parasite growth remaining, % of DMSO control (lower = more inhibition) [2]: 99.7%
- parasite growth, % of control (lower = inhibition) [3]: 101%
- growth, % of control [4]: 81.4%
- efficacy [5]: 23.9% (inactive)
- outcome [6]: inactive
- outcome [7]: inactive
- outcome [8]: inactive
- outcome [9]: inactive
- outcome [10]: inactive

Structure (SMILES): Cc1ccc(C(=O)Oc2ccc(C(O)CNC(C)(C)C)cc2OC(=O)c2ccc(C)cc2)cc1 (stereo unspecified)
- efficacy [5]: 67.4% (inactive)
- AC50 [6]: 3.98 µM (active)
- AC50 [7]: 3.55 µM (active)
- AC50 [9]: 3.55 µM (active)

Structure (SMILES): CC1N=C(N)OC1c1ccccc1 (stereo unspecified)
- efficacy [5]: 23.7% (inactive)
- AC50 [6]: 31.6 µM (active)
- outcome [7]: inactive
- outcome [8]: inactive
- AC50 [9]: 31.6 µM (active)
- Potency [11]: inactive
- outcome [12]: inactive

Structure (SMILES): CC(C)(C)OC(=O)c1ncn2c1[C@@H]1CCCN1C(=O)c1c(Br)cccc1-2
- efficacy [5]: 19.6% (inactive)
- outcome [6]: inactive
- outcome [7]: inactive
- outcome [8]: inactive
- outcome [9]: inactive
- Potency [11]: inactive
- outcome [12]: inactive

Structure (SMILES): CN1CCCC(CC2c3ccccc3Sc3ccccc32)C1 (stereo unspecified)
- efficacy [5]: -153% (inactive)
- AC50 [6]: 5.62 µM (active)
- AC50 [7]: 3.16 µM (active)
- AC50 [9]: 3.16 µM (active)

Structure (SMILES): CCCCN1CCCC1C(=O)Nc1c(C)cc(C)cc1C (stereo unspecified)
- efficacy [5]: 111% (inactive)
- outcome [6]: inactive
- outcome [7]: inactive
- outcome [9]: inactive

Structure (SMILES): O=C(NC(=O)c1c(F)cccc1F)Nc1cc(Cl)c(OC(F)(F)C(F)C(F)(F)F)cc1Cl (stereo unspecified)
- efficacy [5]: 43.9% (inactive)
- AC50 [6]: 17.8 µM (active)
- AC50 [7]: 20 µM (active)
- outcome [8]: inactive
- AC50 [9]: 20 µM (active)
- Potency [11]: inactive
- outcome [12]: inactive

Structure (SMILES): O=C(CCCN1CCC(O)(c2ccc(Br)cc2)CC1)c1ccc(F)cc1
- efficacy [5]: 36.8% (inactive)
- AC50 [6]: 7.94 µM (active)
- AC50 [7]: 5.62 µM (active)
- AC50 [9]: 5.62 µM (active)

Structure (SMILES): NC1(c2ccccc2)CCCCC1
- efficacy [5]: 44.3% (inactive)
- AC50 [6]: 35.5 µM (active)
- AC50 [7]: 31.6 µM (active)
- outcome [8]: inactive
- AC50 [9]: 31.6 µM (active)
- outcome [12]: inactive

Structure (SMILES): CCC1(CC)C(=O)NC(=O)NC1=O
- efficacy [5]: -16.1% (inactive)
- outcome [6]: inactive
- outcome [7]: inactive
- outcome [8]: inactive
- outcome [9]: inactive
- Potency [11]: inactive
- outcome [12]: inactive

Structure (SMILES): NC(=O)Cc1cccc(C(=O)c2ccccc2)c1N
- parasite growth, % of DMSO control [1]: 102%
- parasite growth, % of control (lower = inhibition) [3]: 114%
- efficacy [5]: 18% (inactive)
- outcome [6]: inactive
- outcome [7]: inactive
- outcome [8]: inactive
- outcome [9]: inactive
- outcome [10]: inactive

Structure (SMILES): CCOC(=O)Nc1ccc(NCc2ccc(F)cc2)nc1N
- parasite growth, % of DMSO control [1]: 40.6%
- parasite growth remaining, % of DMSO control (lower = more inhibition) [2]: 90%
- parasite growth, % of control (lower = inhibition) [3]: 84.5%
- growth, % of control [4]: 82.7%
- efficacy [5]: 25.7% (inactive)
- outcome [6]: inactive
- outcome [7]: inactive
- outcome [8]: inactive
- outcome [9]: inactive

Structure (SMILES): CNC(=O)NC(O)C(Cl)(Cl)Cl (stereo unspecified)
- efficacy [5]: -36.8% (inactive)
- outcome [6]: inactive
- outcome [7]: inactive
- outcome [8]: inactive
- outcome [9]: inactive
- Potency [11]: inactive
- outcome [12]: inactive

Structure (SMILES): O=C(CBr)Nc1ccc(Cl)cc1C(=O)c1ccccc1F
- efficacy [5]: 28% (inactive)
- AC50 [6]: 17.8 µM (active)
- AC50 [7]: 17.8 µM (active)
- outcome [8]: inactive
- AC50 [9]: 17.8 µM (active)
- outcome [12]: inactive

Structure (SMILES): CCCN(CCC)CCc1c[nH]c2ccccc12
- efficacy [5]: 39.8% (inactive)
- AC50 [6]: 35.5 µM (active)
- AC50 [7]: 31.6 µM (active)
- outcome [8]: inactive
- AC50 [9]: 31.6 µM (active)
- Potency [11]: inactive
- outcome [12]: inactive

Structure (SMILES): CN(C)C(=S)SSC(=S)N(C)C
- efficacy [5]: -47% (inactive)
- AC50 [6]: 1.26 µM (active)
- AC50 [7]: 1.26 µM (active)
- outcome [8]: inactive
- AC50 [9]: 1.26 µM (active)
- outcome [12]: inactive

Structure (SMILES): O=C(NC1CCN(CCc2c[nH]c3ccccc23)CC1)c1ccccc1
- efficacy [5]: 90.8% (inactive)
- AC50 [6]: 25.1 µM (active)
- AC50 [7]: 35.5 µM (active)
- AC50 [9]: 35.5 µM (active)

Structure (SMILES): O=C1NCN(c2ccccc2)C12CCN(CCCOc1ccc(F)cc1)CC2
- efficacy [5]: -43.3% (inactive)
- AC50 [6]: 3.16 µM (active)
- AC50 [7]: 3.16 µM (active)
- outcome [8]: inactive
- AC50 [9]: 3.16 µM (active)
- Potency [11]: inactive
- outcome [12]: inactive

Structure (SMILES): COc1ccc2c3c1O[C@H]1[C@@H](O)C=C[C@H]4[C@@H](C2)N(C)CC[C@@]341
- efficacy [5]: 44% (inactive)
- AC50 [6]: 28.2 µM (active)
- outcome [7]: inactive
- outcome [8]: inactive
- AC50 [9]: 31.6 µM (active)
- Potency [11]: inactive
- outcome [12]: inactive

Structure (SMILES): CCCCOc1cc(C(=O)OCCN(CC)CC)ccc1N
- efficacy [5]: 52.2% (inactive)
- AC50 [6]: 31.6 µM (active)
- AC50 [7]: 31.6 µM (active)
- AC50 [9]: 31.6 µM (active)

Structure (SMILES): CN1CCN(C2=Nc3cc(F)ccc3Cc3ccccc32)CC1
- efficacy [5]: 49.4% (inactive)
- AC50 [6]: 22.4 µM (active)
- AC50 [7]: 31.6 µM (active)
- AC50 [9]: 31.6 µM (active)

Structure (SMILES): CCCCCCCCOc1ccccc1C(=O)Nc1ccc(C(=O)OCC[N+](C)(CC)CC)cc1
- efficacy [5]: -202% (inactive)
- AC50 [6]: 10 µM (active)
- AC50 [7]: 2.51 µM (active)
- AC50 [9]: 2.51 µM (active)

Structure (SMILES): CC1=C(C(=O)OC(C)C)C(c2cccc([N+](=O)[O-])c2)C(C(=O)OC2CN(C(c3ccccc3)c3ccccc3)C2)=C(N)N1 (stereo unspecified)
- efficacy [5]: -152% (inactive)
- AC50 [6]: 39.8 µM (active)
- AC50 [7]: 28.2 µM (active)
- AC50 [9]: 28.2 µM (active)

Structure (SMILES): O=C(c1ccc(F)cc1)C1CCN(CCn2c(=O)[nH]c3ccccc3c2=O)CC1
- efficacy [5]: 78.1% (inactive)
- AC50 [6]: 28.2 µM (active)
- AC50 [7]: 17.8 µM (active)
- AC50 [9]: 17.8 µM (active)
